High-throughput results from PubChem.
This is a sample that favours compounds with a hit; in the whole collection about 6.6% have one here.
SW480 rerep: A quantitative high throughput screen for small molecules that induce DNA re-replication in SW480 colon adenocarcinoma cells; actives 1.8% (n = 340,000); AID 624297, 2012; SW480 DNA re-replication, Hoechst DNA content imaging, 48 h; Potency, µM (highest dose often 46.1 µM), actives largely listed as activators; further: nearly all actives have a fitted effect of over 55% in size
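Image-based read-out: total Hoechst fluorescence of nuclei (405 nm excitation, 500-530 nm emission), with hits raising the fraction of high-intensity nuclei. SW480 colon cells incubated 48 hr with compounds at 37 C.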
TSG101-PTAP inh: qHTS Assay for Iinhibitors of HIV-1 Budding by Blocking the Interaction of PTAP/TSG101; Fluorescence polarization, FITC-PTAP peptide / Tsg101 binding; Potency, µM (doses to about 115 µM), hits mostly inhibitors; 340,000 tested, under 10 active; AID 493005, 2010; Tumor susceptibility gene 101 protein (Homo sapiens), Q99816; active means well fitted inhibition curve with a large enough effect in the main read-out, with a control signal flat, not every such curve was filed as active; inconclusive means small, poorly fitted or top-dose-only effect, or effect the other way, or a change in a side signal; inactive means no such curve, though single readings can be large or run the other way
Target sequence (Q99816 whole entry, looked up): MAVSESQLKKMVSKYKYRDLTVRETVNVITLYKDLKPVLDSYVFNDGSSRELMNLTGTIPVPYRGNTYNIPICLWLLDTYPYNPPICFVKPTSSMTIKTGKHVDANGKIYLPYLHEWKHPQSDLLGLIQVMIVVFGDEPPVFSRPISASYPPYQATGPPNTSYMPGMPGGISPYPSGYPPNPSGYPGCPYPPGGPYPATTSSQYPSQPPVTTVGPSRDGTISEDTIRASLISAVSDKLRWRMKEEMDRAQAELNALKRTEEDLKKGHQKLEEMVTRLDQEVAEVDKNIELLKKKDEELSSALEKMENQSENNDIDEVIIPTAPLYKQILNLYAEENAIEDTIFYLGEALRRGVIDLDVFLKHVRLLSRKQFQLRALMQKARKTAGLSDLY
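Fluorescence polarization binding of Tsg101 binding domain (10 uM final) to FITC-labeled PTAP peptide (50 nM final) in HEPES pH 7.5 buffer with NaCl, Tween 20, EDTA, TCEP. Compounds added before peptide; binding 20 min at RT.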
RGS4 inh: Inhibitors of Regulator of G Protein Signaling (RGS) 4: qHTS; Transcreener GDP fluorescence polarization, RGS4-accelerated GTP hydrolysis; Potency, µM (top dose mostly 114 µM), actives largely listed as inhibitors; actives 0.039% (n = 390,000); further: nearly all actives have a fitted effect of over 75% in size
Target sequence (P49798 whole entry, looked up): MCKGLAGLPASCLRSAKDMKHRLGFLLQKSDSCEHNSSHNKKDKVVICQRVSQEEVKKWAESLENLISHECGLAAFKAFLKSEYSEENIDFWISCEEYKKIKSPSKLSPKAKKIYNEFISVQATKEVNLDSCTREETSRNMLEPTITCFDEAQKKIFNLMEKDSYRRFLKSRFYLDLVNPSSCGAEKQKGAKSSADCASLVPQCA
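MLSMR compounds (23 nl, pin-transferred) preincubated 10 min at room temperature with a 500nM (2x) first reagent, then RGS4 at 900nM (2x) plus Transcreener GDP mix added; fluorescence polarization (620/688 nm) read before and after 90 min at 30 °C.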
KB-V1 cytotox: qHTS assay for MDR1-selective chemotherapeutics: Primary screen using the drug-selected MDR subline cells KB-V1. KB-V1 MDR cells viability, CellTiter-Glo, 72 h. Potency, µM (top dose mostly 46.1 µM), actives largely listed as cytotoxic. actives 3.4% (n = 400,000); further: nearly all actives have a fitted effect of over 60% in size
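Luminescent ATP read-out (CellTiter-Glo, 10 min) measures survival of drug-selected KB-V1 MDR cells after 72 h, 37 degrees C compound exposure. Medium: phenol-red-free DMEM, 10% FBS. Values from fitted concentration-response curves.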
MCF10A rerep: A quantitative high throughput screen for small molecules that induce DNA re-replication in MCF 10a normal breast cells; MCF 10A DNA re-replication, Hoechst nuclear intensity, 48 h; actives 2.9% (n = 350,000); Potency, µM (highest dose often 46.1 µM), hits mostly activators; further: nearly all actives have a fitted effect of over 50% in size
KB-3-1 tox: qHTS assay for MDR1-selective chemotherapeutics: Primary screen using the parental adenocarcinoma cell KB-3-1. AID 1347075, 2019. KB-3-1 viability, CellTiter-Glo ATP luminescence, 72 h. Potency, µM (top dose mostly 46.1 µM), most hits filed as cytotoxic. actives 1.4% (n = 400,000); further: nearly all actives have a fitted effect of over 60% in size
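Here the drug-naive KB-3-1 line serves as comparator for MDR sub-line selectivity; cells received compound titrations, 72 h at 37 °C, then CellTiter-Glo readout.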
Numbers stand for hits; ! = not confirmed by another sample. Unless noted, the call rests on the fitted dose curve; in most records, active means well fitted curve in the direction sought with a large enough effect; inconclusive means small, poorly fitted or top-dose-only effect, or another doubt; inactive means no such curve, though single readings can be large; an effect the other way counts as inactive or inconclusive.

For Cc1ccc(-n2c(C)cc(C(=O)CSc3nncs3)c2C)cc1 the results were SW480 rerep inactive, TSG101-PTAP inh inactive, RGS4 inh inactive, KB-V1 cytotox inconclusive, MCF10A rerep inactive and KB-3-1 tox 23µM.
Screening Cc1ccc(OCC(=O)N(Cc2ccc(N(C)C)cc2)CC2CCCO2)cc1C (configuration not stated) returned RGS4 inh inactive.
O=S(=O)(c1ccc(F)cc1)N1CCN(c2nc(-c3cccc(Br)c3)nc3ccccc23)CC1 was read as RGS4 inh inactive.
For O=S(=O)(NCC(Nc1ccc(Cl)cc1)c1ccccc1)c1ccccc1 (configuration not stated) the results were SW480 rerep inconclusive, TSG101-PTAP inh inactive, RGS4 inh inactive, KB-V1 cytotox 18µM!, MCF10A rerep 4.6µM and KB-3-1 tox inconclusive.
Screening Cc1ccc2nc(-c3ccc(NS(=O)(=O)c4ccccc4)cc3)sc2c1 returned SW480 rerep inactive, TSG101-PTAP inh inactive, RGS4 inh inactive, KB-V1 cytotox inactive, MCF10A rerep inconclusive and KB-3-1 tox inactive.
For COc1ccc(NS(=O)(=O)c2ccc3c(c2)CC(C)N3C(C)=O)c(OC)c1 (configuration not stated) the results were RGS4 inh inactive, KB-V1 cytotox inactive and KB-3-1 tox inactive.
Screening CCN(CC)S(=O)(=O)c1nnc(NC(=O)COc2ccc(Cl)cc2)s1 returned RGS4 inh inactive, KB-V1 cytotox inactive and KB-3-1 tox inactive.
For CCOc1ccc(NC(=O)Cn2c(=O)n(CCc3ccccc3)c(=O)c3c4c(sc32)CN(C(C)=O)CC4)cc1 the results were RGS4 inh inactive, KB-V1 cytotox inactive and KB-3-1 tox inactive.
`O=C(CN1c2cccc3cccc(c23)S1(=O)=O)N1CCN(c2ccccc2)CC1` gave SW480 rerep inactive, TSG101-PTAP inh inactive, RGS4 inh inactive, KB-V1 cytotox 9.2µM, MCF10A rerep inactive and KB-3-1 tox inactive.
CCCOc1ccc(CNC(=O)C2CCN(c3nc4ccccc4nc3C(F)(F)F)CC2)cc1 was read as RGS4 inh inactive, KB-V1 cytotox inactive and KB-3-1 tox inactive.
For Cc1nc(C(=O)Nc2ccccc2Cl)cc2c1[nH]c1ccccc12 the results were SW480 rerep inconclusive, TSG101-PTAP inh inactive, RGS4 inh inactive, KB-V1 cytotox 2.91µM, MCF10A rerep inactive and KB-3-1 tox 7.31µM.
Screening Cc1cccc(OCCn2c(NC(=O)c3ccco3)nc3ccccc32)c1 returned SW480 rerep inconclusive, TSG101-PTAP inh inactive, RGS4 inh inactive, KB-V1 cytotox 2.31µM, MCF10A rerep inactive and KB-3-1 tox inconclusive.
For C=C1C(=O)C2=CC1CCC(=O)C1(C)CCC(OC(C)=O)C(C)(C)C1CC2O (configuration not stated) the results were SW480 rerep 2.1µM, TSG101-PTAP inh inactive, RGS4 inh inactive, KB-V1 cytotox 6.5µM, MCF10A rerep 9.2µM and KB-3-1 tox 8.2µM.
For CCOc1ccc2nc(N3CCN(C(=O)c4ccc5c(c4)CCCC5)CC3)sc2c1 the results were RGS4 inh inactive.
CN1/C(=C\C(=O)c2ccco2)C(C)(C)c2ccccc21 was read as SW480 rerep 23µM, TSG101-PTAP inh inactive, RGS4 inh inconclusive, KB-V1 cytotox inconclusive, MCF10A rerep inconclusive and KB-3-1 tox 21µM.
`CC1CCc2c(sc(NC(=O)c3cccs3)c2C(=O)O)C1` (configuration not stated) gave SW480 rerep inactive, TSG101-PTAP inh inactive, RGS4 inh inactive, KB-V1 cytotox inactive, MCF10A rerep inconclusive and KB-3-1 tox 10µM.
For C=CCNC(=O)C1CCC(CNc2nc(=S)[nH]c3ccccc23)CC1 (configuration not stated) the results were SW480 rerep inactive, TSG101-PTAP inh inactive, RGS4 inh inactive, KB-V1 cytotox inactive, MCF10A rerep inactive and KB-3-1 tox inactive.
CCOc1ccc(CNC(=O)Cc2ccc(NC(=O)N3CCSc4ncccc43)cc2)cc1 was read as RGS4 inh inactive, KB-V1 cytotox inactive and KB-3-1 tox inactive.
Screening O=C(Cc1cc2ccccc2o1)NCc1ccc(F)cc1 returned SW480 rerep inconclusive, TSG101-PTAP inh inactive, RGS4 inh inactive, KB-V1 cytotox inconclusive, MCF10A rerep 12µM and KB-3-1 tox inactive.
Cc1ccc(NC(=S)N/N=C/c2ccc(Cl)c([N+](=O)[O-])c2)cc1 was read as SW480 rerep inactive, TSG101-PTAP inh inactive, RGS4 inh inactive, KB-V1 cytotox inactive, MCF10A rerep inconclusive and KB-3-1 tox inactive.
O=C(CCn1cnc2ccccc21)N/N=C/C=C/c1ccccc1 was read as SW480 rerep inactive, TSG101-PTAP inh inactive, RGS4 inh inactive, KB-V1 cytotox inactive, MCF10A rerep inactive and KB-3-1 tox inactive.
`COc1ccc(C(=O)/C=C/c2ccc(N3CCCCC3)c([N+](=O)[O-])c2)c(OC)c1` gave SW480 rerep inconclusive, TSG101-PTAP inh inactive, RGS4 inh inactive, KB-V1 cytotox inconclusive, MCF10A rerep 12µM and KB-3-1 tox inactive.
For COc1ccc(N(C2=NCCCS2)S(=O)(=O)c2ccc(C(C)(C)C)cc2)cc1 the results were SW480 rerep inactive, TSG101-PTAP inh inactive, RGS4 inh inactive, KB-V1 cytotox inactive, MCF10A rerep inactive and KB-3-1 tox inactive.
Screening NC(=O)C(c1ccccc1)(c1ccccc1)[C@@H]1CCN(CCc2ccc3c(c2)CCO3)C1 returned SW480 rerep inactive and MCF10A rerep inactive.
`COc1cc(C2=NOC(C(=O)NCc3ccco3)C2)cc(OC)c1OC` (configuration not stated) gave SW480 rerep inconclusive, TSG101-PTAP inh inactive, RGS4 inh inactive, KB-V1 cytotox 2.9µM, MCF10A rerep inconclusive and KB-3-1 tox inactive.
`CCc1ccccc1NC(=O)CN1C(=O)C2CCCN2c2ccc(S(=O)(=O)N(CC)CC)cc21` (configuration not stated) gave RGS4 inh inactive, KB-V1 cytotox inactive and KB-3-1 tox inactive.
